Data published in PubChem BioAssay (Tox21).
Records with an inconclusive call do not appear. Activity calls are given as the source filed them. Unless noted, calls follow the shape of the full dose curve.

Columns and labels:
[1] = Nuclear factor erythroid 2-related factor 2/antioxidant responsive element (Nrf2/ARE) small molecule agonists: qHTS cell viability counter screen in human keratinocytes (AID 1919968; active = well fitted curve in the direction sought with a large enough effect in the repeat runs; an effect the other way counts as inactive or inconclusive; also: nearly all actives have a fitted effect of over 55% in size; also: potency is read from the fitted curve at half-maximal effect)
In short: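 Viability counter-screen: KeratinoSens reporter cells, DMSO-delivered compounds, 23 h at 37 C, CellTiter-Fluor fluorescence.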

[2] = Nuclear factor erythroid 2-related factor 2/antioxidant responsive element (Nrf2/ARE) small molecule agonists: luciferase reporter gene qHTS assay in human keratinocytes (AID 1919969); also: nearly all actives have a fitted effect of over 35% in size; also: potency is read from the fitted curve at half-maximal effect
[3] = target: KiSS-1 receptor (Homo sapiens) (UniProt Q969F8); assay: Human kisspeptin (KISS1R) small molecule agonists, calcium flux assay in KISS1R-HEK293 cells (AID 1920064; active = well fitted curve in the direction sought with a large enough effect in the repeat runs; an effect the other way counts as inactive or inconclusive)
Chain of KiSS-1 receptor (Homo sapiens) (Q969F8 whole entry, looked up): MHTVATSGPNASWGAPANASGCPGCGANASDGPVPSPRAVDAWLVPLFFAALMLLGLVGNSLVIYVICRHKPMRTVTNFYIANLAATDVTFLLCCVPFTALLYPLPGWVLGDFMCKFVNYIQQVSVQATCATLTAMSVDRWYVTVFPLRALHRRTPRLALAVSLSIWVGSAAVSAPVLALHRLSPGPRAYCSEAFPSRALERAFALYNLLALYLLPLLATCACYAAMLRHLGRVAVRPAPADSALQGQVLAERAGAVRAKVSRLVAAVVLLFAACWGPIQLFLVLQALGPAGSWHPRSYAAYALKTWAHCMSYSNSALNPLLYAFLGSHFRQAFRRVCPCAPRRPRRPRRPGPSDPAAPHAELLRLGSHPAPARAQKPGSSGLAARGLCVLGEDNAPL
In short: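 Intracellular calcium mobilization in KISS1R-HEK293 cells was recorded by fluorescence (Ex/Em 480/540) for 3 min following compound addition to cells pre-loaded 1 h with calcium dye.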

[4] = G protein-coupled receptor (GPCR) small molecule agonists, calcium flux assay: HEK293 wild type cell line counter screen (AID 1920065)
In short: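 In this agonist-mode screen, ATP is the positive control and DMSO the vehicle. Cells grow 18 h before a 1 h dye incubation at 37 C; signal is taken at Ex/Em 480/540 over 3 min.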

[5] = p53 small molecule agonists, cell-based qHTS assay with rat liver microsomes (AID 1963578)
In short: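 Agonist mode in p53RE-bla reporter cells, with compounds co-incubated 16 h at 37 C alongside 0.5 mg/mL rat liver microsomes and 0.5 mg/mL NADPH (final), followed by a 2 h LiveBLAzer detection step.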

[6] = p53 small molecule agonists, cell-based qHTS assay with human liver microsomes: qHTS cell viability counter screen (AID 1963579); also: nearly all actives have a fitted effect of over 45% in size; also: potency is read from the fitted curve at half-maximal effect
In short: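 Metabolically activated exposure: compounds, human liver microsomes and NADPH (0.5 mg/mL final apiece) were added to p53RE-bla cells seeded 5 h earlier, left 16 h at 37 C, and then assessed for viability by CellTiter-Glo luminescence.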

[7] = p53 small molecule agonists, cell-based qHTS assay with rat liver microsomes: qHTS cell viability counter screen (AID 1963580); also: nearly all actives have a fitted effect of over 45% in size; also: potency is read from the fitted curve at half-maximal effect
In short: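 In HCT-116 cells carrying a p53 response element-bla reporter, compounds were metabolically activated in situ by rat liver microsomes with NADPH over 16 h. Cell ATP content then served as the cytotoxicity measure.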

[8] = p53 small molecule agonists, cell-based qHTS assay: qHTS cell viability counter screen (AID 1963581); also: nearly all actives have a fitted effect of over 45% in size; also: potency is read from the fitted curve at half-maximal effect
In short: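 Compounds are pinned onto HCT-116 p53RE-bla cells and left 16 h at 37 C. Following the reporter FRET read, ATP is quantified by CellTiter-Glo luminescence after 30 min at room temperature.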

[9] = p53 small molecule agonists, cell-based qHTS assay (AID 1963582; active = well fitted activation curve with a large enough effect in the signal ratio in the repeat runs, not every such curve was filed as active; the % refers to the signal ratio)
In short: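 Agonist activity was scored from beta-lactamase FRET fluorescence in p53RE-bla cells treated 16 h at 37 C with compounds in DMSO, substrate incubation being 2 h at room temperature.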

[10] = target: 5-hydroxytryptamine receptor 2A (Homo sapiens) (UniProt P28223); assay: 5-hydroxytryptamine receptor 2A (HTR2A) small molecule antagonists, cell-based qHTS assay (AID 1963586); also: nearly all actives have a fitted effect of over 45% in size; also: potency is read from the fitted curve at half-maximal effect
Chain of 5-hydroxytryptamine receptor 2A (Homo sapiens) (P28223 whole entry, looked up): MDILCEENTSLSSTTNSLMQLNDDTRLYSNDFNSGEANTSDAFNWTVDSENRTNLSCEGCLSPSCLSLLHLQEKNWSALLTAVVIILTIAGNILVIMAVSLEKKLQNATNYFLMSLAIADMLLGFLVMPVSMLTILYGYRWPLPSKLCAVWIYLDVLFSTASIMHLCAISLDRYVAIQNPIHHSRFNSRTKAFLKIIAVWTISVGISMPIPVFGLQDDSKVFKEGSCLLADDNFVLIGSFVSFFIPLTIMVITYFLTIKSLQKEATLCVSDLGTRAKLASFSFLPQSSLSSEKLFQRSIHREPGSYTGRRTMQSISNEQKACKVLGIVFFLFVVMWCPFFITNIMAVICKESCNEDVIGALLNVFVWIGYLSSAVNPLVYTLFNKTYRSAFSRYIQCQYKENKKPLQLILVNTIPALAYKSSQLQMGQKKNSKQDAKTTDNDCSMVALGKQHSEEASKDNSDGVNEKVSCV
In short: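 Antagonist-mode intracellular calcium assay: DOI (4 nM) added after 5 min compound pre-incubation at room temperature to dye-loaded HTR2A-CHO cells. Fluorescence followed for 3 min, sampled every second.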

[11] = target: 5-hydroxytryptamine receptor 2A (Homo sapiens) (UniProt P28223); assay: 5-hydroxytryptamine receptor 2A (HTR2A) small molecule agonists, cell-based qHTS assay (AID 1963587); also: nearly all actives have a fitted effect of over 30% in size; also: potency is read from the fitted curve at half-maximal effect
In short: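 HTR2A-CHO cells, plated 18 h at 37 C/5% CO2, dye-loaded 1 h at 37 C; compounds in DMSO added by pin tool (agonist mode). Intracellular calcium flux read as kinetic fluorescence on FDSS over 2 min at 1 s intervals.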

[12] = target: Muscarinic acetylcholine receptor M1 (Homo sapiens) (UniProt P11229); assay: Cholinergic receptor muscarinic 1 (CHRM1) small molecule antagonists, cell-based qHTS assay (AID 1963588); also: nearly all actives have a fitted effect of over 40% in size
Chain of Muscarinic acetylcholine receptor M1 (Homo sapiens) (P11229 whole entry, looked up): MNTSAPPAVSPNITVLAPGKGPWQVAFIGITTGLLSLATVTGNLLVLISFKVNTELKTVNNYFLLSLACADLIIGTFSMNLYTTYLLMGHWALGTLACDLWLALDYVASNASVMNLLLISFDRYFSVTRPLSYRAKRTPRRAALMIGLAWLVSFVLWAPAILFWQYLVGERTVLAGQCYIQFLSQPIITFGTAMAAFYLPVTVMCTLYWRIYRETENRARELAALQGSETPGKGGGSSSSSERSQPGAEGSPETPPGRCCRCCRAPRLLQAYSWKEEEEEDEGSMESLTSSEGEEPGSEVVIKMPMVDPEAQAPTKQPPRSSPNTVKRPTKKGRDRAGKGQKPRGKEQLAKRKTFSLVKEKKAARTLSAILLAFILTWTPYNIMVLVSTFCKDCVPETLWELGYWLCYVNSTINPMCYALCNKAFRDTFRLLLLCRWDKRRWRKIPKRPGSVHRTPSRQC
In short: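 CHRM1-CHO calcium-flux assay, antagonist mode. Cells were seeded 18 h, dye-loaded 1 h at 37 C and given compound for 5 min at RT, then acetylcholine was added at 50nM. FDSS fluorescence was read 3 min; 15 concentrations, three runs.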

[13] = cAMP Responsive Elements (CRE) small molecule agonists, cell-based qHTS assay (AID 1963590)
In short: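 FRET-based beta-lactamase readout (LiveBLAzer B/G, 2 h RT) quantified CRE activation in HEK 293T CRE-bla cells after 3 h treatment with DMSO-dissolved compounds.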

[14] = target: Beta-2 adrenergic receptor (Homo sapiens) (UniProt P07550); assay: Adrenergic beta2 receptor (ADRB2) small molecule agonists, cell-based qHTS assay (AID 1963593);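 also: CHO cells stably overexpressing human ADRB2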
Chain of Beta-2 adrenergic receptor (Homo sapiens) (P07550 whole entry, looked up): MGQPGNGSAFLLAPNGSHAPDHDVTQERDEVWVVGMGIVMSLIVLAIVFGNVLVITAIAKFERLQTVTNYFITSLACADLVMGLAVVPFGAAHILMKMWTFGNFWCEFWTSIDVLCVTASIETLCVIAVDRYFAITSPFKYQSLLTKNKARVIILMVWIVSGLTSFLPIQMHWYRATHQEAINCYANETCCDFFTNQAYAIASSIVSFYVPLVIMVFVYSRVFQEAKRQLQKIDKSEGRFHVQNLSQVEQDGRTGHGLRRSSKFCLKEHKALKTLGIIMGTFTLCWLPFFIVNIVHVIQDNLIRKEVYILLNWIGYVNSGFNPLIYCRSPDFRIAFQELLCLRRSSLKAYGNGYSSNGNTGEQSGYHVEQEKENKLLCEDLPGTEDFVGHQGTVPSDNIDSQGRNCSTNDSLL
In short: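 CHO cells stably over-expressing ADRB2 were plated overnight at 37C, then dosed with compounds plus a stimulation mix containing 100uM IBMX and 25uM Ro-20-1724 for 0.5hr at room temperature. cAMP was measured by HTRF competition, 1hr.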

[15] = target: D(2) dopamine receptor (Homo sapiens) (UniProt P14416); assay: Dopamine D2 receptor (DRD2) small molecule agonists, cell-based qHTS assay (AID 1963594); also: nearly all actives have a fitted effect of over 35% in size
Chain of D(2) dopamine receptor (Homo sapiens) (P14416 whole entry, looked up): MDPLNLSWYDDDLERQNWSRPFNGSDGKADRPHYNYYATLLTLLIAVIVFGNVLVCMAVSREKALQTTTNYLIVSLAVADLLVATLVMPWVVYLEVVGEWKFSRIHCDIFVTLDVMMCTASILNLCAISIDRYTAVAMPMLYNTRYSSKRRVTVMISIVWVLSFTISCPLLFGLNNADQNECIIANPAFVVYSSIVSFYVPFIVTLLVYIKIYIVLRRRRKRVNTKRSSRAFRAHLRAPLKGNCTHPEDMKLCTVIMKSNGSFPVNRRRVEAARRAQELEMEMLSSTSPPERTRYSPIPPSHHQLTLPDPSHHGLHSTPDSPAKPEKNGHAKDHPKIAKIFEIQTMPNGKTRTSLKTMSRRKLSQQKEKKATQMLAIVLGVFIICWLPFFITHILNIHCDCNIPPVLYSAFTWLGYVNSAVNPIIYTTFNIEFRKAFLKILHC
In short: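 HEK293 cells stably expressing DRD2 were cultured 24 h at 37 C, then given Ro20-1724 (0.1 mM final) and compounds for 10 min at room temperature. NKH477 (200nM) was then added for 30 min. cAMP was read by HTRF.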

[16] = target: D(2) dopamine receptor (Homo sapiens) (UniProt P14416); assay: Dopamine D2 receptor (DRD2) small molecule antagonists, cell-based qHTS assay (AID 1963595; active = well fitted inhibition curve with a large enough effect in the signal ratio in the repeat runs, with a control signal flat; the % refers to the signal ratio; also: potency is read from the fitted curve at half-maximal effect)
In short: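 Antagonism was scored as restored cAMP in HEK293-DRD2 cells. These cells were stimulated with 200 nM NKH477 and 12 nM quinpirole for 30 min at room temperature, in the presence of 0.1 mM Ro20-1724.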

[17] = target: Gonadotropin-releasing hormone receptor (Homo sapiens) (UniProt P30968); assay: Human gonadotropin-releasing hormone receptor (GnRHR) small molecule agonists, calcium flux assay in GnRHR-HEK293 cells (AID 1920063); also: nearly all actives have a fitted effect of over 35% in size; also: potency is read from the fitted curve at half-maximal effect
Chain of Gonadotropin-releasing hormone receptor (Homo sapiens) (P30968 whole entry, looked up): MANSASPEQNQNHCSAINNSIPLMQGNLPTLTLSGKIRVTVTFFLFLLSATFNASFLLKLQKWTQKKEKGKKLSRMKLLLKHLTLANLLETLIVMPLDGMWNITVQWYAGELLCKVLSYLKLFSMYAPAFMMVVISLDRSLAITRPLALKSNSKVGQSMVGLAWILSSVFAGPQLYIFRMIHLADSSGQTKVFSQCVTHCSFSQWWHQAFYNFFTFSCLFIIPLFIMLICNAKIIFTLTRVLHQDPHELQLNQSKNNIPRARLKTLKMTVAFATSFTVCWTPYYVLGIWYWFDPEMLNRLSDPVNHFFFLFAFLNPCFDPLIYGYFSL
In short: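 Tox21-format agonist screen using human GnRHR-expressing HEK293 cells and a fluorescent calcium dye; kinetic 3-min fluorescence reading after compound addition, 15-point concentration series run in triplicate.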

[18] = target: Muscarinic acetylcholine receptor M1 (Homo sapiens) (UniProt P11229); assay: Cholinergic receptor muscarinic 1 (CHRM1) small molecule agonists, cell-based qHTS assay (AID 1963589); also: nearly all actives have a fitted effect of over 35% in size
In short: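 Stable CHRM1-CHO cells (human receptor) were incubated 18 h, dye-loaded for 1 h at 37 C and exposed to test compounds for agonist activity, with calcium-dependent fluorescence followed kinetically.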

[19] = cAMP Responsive Elements (CRE) small molecule antagonists, cell-based qHTS assay (AID 1963591; active = well fitted inhibition curve with a large enough effect in the signal ratio in the repeat runs, not every such curve was filed as active; the % refers to the signal ratio)
In short: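 qHTS in CRE-bla HEK 293T cells: compound in DMSO, then 0.25 uM NKH477 (final), 3 h at 37 °C/5% CO2; beta-lactamase FRET read-out after 2 h substrate incubation.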

[20] = target: Beta-2 adrenergic receptor (Homo sapiens) (UniProt P07550); assay: Adrenergic beta2 receptor (ADRB2) small molecule antagonists, cell-based qHTS assay (AID 1963592); also: nearly all actives have a fitted effect of over 50% in size; also: potency is read from the fitted curve at half-maximal effect; as to activity change, negative = inhibition: series mostly up to about 92 µM
In short: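 Cells (CHO, stable ADRB2 overexpression) incubated 18-20hr at 37C; compounds added from DMSO; agonist mix (1nM isoproterenol, 100uM IBMX, 25uM Ro-20-1724) added; 0.5hr RT; d2-cAMP and anti-cAMP-cryptate added; 1hr RT; 665/615 nm read.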
% is scaled to controls: 0 for no effect and ±100 for the full control effect.

Cc1cc(O)c(C(C)C)cc1Cl
inactive: Potency [1] | Potency [2] | Potency [3] | Potency [4] | Potency [5] | Potency [6] | Potency [7] | Potency [8] | Potency [9] | Potency [10] | Potency [11] | Potency [12] | Potency [13] | Potency [14] | Potency [15] | Potency [16]

N=C1N=C(N)c2cc3ccccc3cc21
inactive: Potency [17] | Potency [11] | Potency [18]
active: Potency [1] 24.3 µM | Potency [2] 21.7 µM | Potency [6] 45.8 µM | Potency [7] 45.8 µM | Potency [8] 23.6 µM

Nc1ccn([C@@H]2O[C@H](CO)[C@@H](O)C2O)c(=O)n1 (stereo partly drawn)
inactive: Potency [1] | Potency [2] | Potency [17] | Potency [4] | Potency [8] | Potency [19] | Potency [20] | Potency [14] | Potency [15] | Potency [16]

CCN(Cc1ccccc1)c1ccccc1
inactive: Potency [1] | Potency [2] | Potency [17] | Potency [4] | Potency [6] | Potency [7] | Potency [9] | Potency [10] | Potency [12] | Potency [18] | Potency [13] | Potency [19] | Potency [20] | Potency [15] | Potency [16]

Fc1ccc(C(c2ccc(F)cc2)N2CCN(C/C=C/c3ccccc3)CC2)cc1
active: Potency [1] 16.8 µM | Potency [16] 16.8 µM
inactive: Potency [2] | Potency [17] | Potency [6] | Potency [7] | Potency [8] | Potency [20] | Potency [15]

COc1cc(/C=C/C(=O)CC(=O)/C=C/c2ccc(O)c(OC)c2)ccc1O
inactive: Potency [10] | Potency [12] | Potency [20] | Potency [15]
active: Potency [1] 48.9 µM | Potency [2] 15.4 µM | Potency [17] 39.2 µM | Potency [6] 16.3 µM | Potency [8] 46.1 µM | Potency [11] 22 µM

CCCc1nc(C)c2c(=O)[nH]c(-c3cc(S(=O)(=O)N4CCN(CC)CC4)ccc3OCC)nn12
inactive: Potency [1] | Potency [2] | Potency [17] | Potency [4] | Potency [7] | Potency [8] | Potency [10] | Potency [12] | Potency [18] | Potency [20] | Potency [16]

CCN(Cc1cccc(S(=O)(=O)O)c1)c1ccc(C(=C2C=CC(=[N+](CC)Cc3cccc(S(=O)(=O)O)c3)C=C2)c2ccc(O)cc2S(=O)(=O)[O-])cc1
inactive: Potency [2] | Potency [17] | Potency [4] | Potency [10] | Potency [11] | Potency [18] | Potency [13] | Potency [19]
active: Potency [1] 33.1 µM | Potency [6] 24.8 µM | Potency [7] 24.8 µM | Potency [8] 11.1 µM

CC(C)COCC(CN(Cc1ccccc1)c1ccccc1)N1CCCC1 (stereo not drawn)
active: Potency [1] 26.6 µM | Potency [10] 6.5 µM | Potency [11] 19 µM | Potency [20] 26.6 µM | Potency [16] 29.8 µM
inactive: Potency [2] | Potency [3] | Potency [4] | Potency [5] | Potency [6] | Potency [7] | Potency [8] | Potency [9] | Potency [12] | Potency [18] | Potency [15]

c1cc2ccc3ccc4ccc5cccc6c(c1)c2c3c4c56
inactive: activity change, negative = cytotoxicity [1] 3.98% [at 3.27 µM] | activity, positive = activation [2] 4.07% [at 3.27 µM] | activity change [17] 0.532% [at 2.04 µM, active compounds read high] | activation [4] -0.291% [at 2.04 µM] | activity change, negative = cytotoxicity [6] -1.32% [at 2.33 µM] | activity change, negative = cytotoxicity [8] 2.26% [at 2.33 µM] | activation [9] 5.49% [at 2.33 µM] | activity, negative = inhibition [10] 1.93% [at 2.12 µM] | activation [11] 13.2% [at 2.65 µM] | activity, negative = inhibition [12] 5.84% [at 2.17 µM] | activation [13] 6.38% [at 3.27 µM] | activity change, negative = inhibition [19] 7.84% [at 3.27 µM] | activity change, negative = inhibition [20] 4.76% [at 3.27 µM] | activation [15] -0.0755% [at 3.27 µM] | activity change, negative = inhibition [16] -0.594% [at 3.28 µM]

CCOC(=O)OC(C)OC(=O)[C@@H]1N2C(=O)[C@@H](NC(=O)[C@H](N)c3ccccc3)[C@H]2SC1(C)C (stereo partly drawn)
inactive: Potency [1] | Potency [2] | Potency [17] | Potency [7] | Potency [8] | Potency [11] | Potency [12] | Potency [18] | Potency [13] | Potency [19] | Potency [16]

O=C(Nc1ccc(Cl)c(Cl)c1)c1cc(Cl)cc(Cl)c1O
active: Potency [1] 3.44 µM | Potency [2] 27.3 µM | Potency [7] 40.8 µM | Potency [8] 4.08 µM | Potency [20] 24.3 µM
inactive: Potency [17] | Potency [5] | Potency [15] | Potency [16]

O=C1CCc2cc(OCCCCc3nnnn3C3CCCCC3)ccc2N1
inactive: Potency [1] | Potency [2] | Potency [17] | Potency [4] | Potency [6] | Potency [7] | Potency [8] | Potency [20] | Potency [14] | Potency [15]

C=C(C)C(=O)OCCOCCOC(=O)C(=C)C
inactive: Potency [1] | Potency [2] | Potency [17] | Potency [4] | Potency [6] | Potency [7] | Potency [8] | Potency [10] | Potency [11] | Potency [12] | Potency [18] | Potency [14] | Potency [15] | Potency [16]

C[C@]12CC[C@H]3C(=CCc4cc(O)ccc43)[C@@H]1CCC2=O
inactive: Potency [1] | Potency [2] | Potency [17] | Potency [6] | Potency [7] | Potency [8] | Potency [9] | Potency [10] | Potency [11] | Potency [12] | Potency [18] | Potency [13] | Potency [20] | Potency [14] | Potency [15] | Potency [16]

C=C1CC[C@H]2C[C@@H]1C2(C)C
inactive: Potency [1] | Potency [2] | Potency [17] | Potency [4] | Potency [6] | Potency [8] | Potency [10] | Potency [11] | Potency [12] | Potency [18] | Potency [13] | Potency [19] | Potency [20] | Potency [14] | Potency [15] | Potency [16]
